Sampled rows, rich in hits. Any-hit rate of the full collection: about 3.6%.
LGR2 inh: blocks bursicon-induced cAMP signaling via Drosophila LGR2; HEK293 LGR2, CRE-luciferase, bursicon-stimulated, 4 h; inhibition, % at 9.99 µM; hit rate 0.35% among 380,000;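 active = drop in luminescence signal, shown as inhibition above about 50% in the replicate tests, limit read from the data, passing the limit was not always enough; inconclusive = probably only some replicates passing the limit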;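 also: agonist challenge used bursicon conditioned medium at about half maximal strength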
EBV LMP1 NFkB: Epstein-Barr LMP1 NF-kappaB reporter inhibition. inhibition, % at 12.5 µM. hit rate 0.69% among 350,000. LMP1-induced NF-kappaB luciferase reporter cells, luminescence; in the data active = inhibition above about 41%; inconclusive = no clear call, values can overlap the other calls
TWEAK Fn14 block: inhibitors of TWEAK-Fn14 interaction signaling; hit rate 2% among 360,000; inhibition, % at 10 µM; TWEAK-stimulated Fn14 reporter cells, luciferase luminescence, 8 h; in the data active = inhibition above about 50%
HSF-1 act: increases HSF-1 driven luciferase reporter signal | AID 504408 | NIH3T3-HGL HSF-1 luciferase reporter, MG132, 8 h; 100% = twice DMSO control signal | activation, % at 9 µM | hit rate 1.7% among 300,000;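 active = mean replicate activation of at least 50% with a set share of replicates each reaching 50%; inconclusive = only one of those two conditions met; inactive = mean below 50% and too few replicates reaching it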
TROY signal inh: inhibitors of TROY-dependent NF-kB signaling; hit rate 0.98% among 360,000; inhibition, % at 10 µM; Q293 LMP1-TROYcd NF-kB luciferase reporter, 4 h;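 active = compounds whose plate-normalised and pattern-corrected inhibition of the luciferase reporter signal at the single screening dose is 50% or more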
HSF1 inh: HSF1 inhibition. hit rate 0.77% among 300,000. NIH3T3-HGL HSE-luciferase, MG132-induced, luminescence 8 h; stronger effect = lower value. activity change, negative = inhibition, % at 7.5 µM (by protocol);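 active = more than half of replicate wells show activity change below -50%, luminescence cut by over half; inconclusive = some wells, but at most half, below -50%; inactive = no replicate well below -50%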;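 also: luciferase reports HSF-1 transcriptional activity via heat shock element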
Each line names hits and unclear results; the compound was inactive in the other large screens.

Cc1ccccc1N1CCN(S(=O)(=O)Cc2ccccc2)CC1	HSF-1 act 51.9 (no result: LGR2 inh)
C[C@@H]1CN([C@H](C)CO)C(=O)c2cc(C3=CCCC3)cnc2O[C@@H]1CN(C)Cc1ccccc1C(=O)O	none (no result: EBV LMP1 NFkB, TWEAK Fn14 block, HSF-1 act, TROY signal inh, HSF1 inh)
CCC(C)(C)c1ccc(Oc2ccc(N)cc2)cc1	EBV LMP1 NFkB 51, TWEAK Fn14 block 101, TROY signal inh 89 (no result: LGR2 inh)
Cc1cccc(NC(=S)N(CCN(C)C)C(C)c2cccnc2)c1 (configuration not stated)	HSF-1 act 60
N#Cc1cccc(NC(=O)Nc2cccs2)c1	none (no result: LGR2 inh)
CCC(C)N(C(=O)C(F)(F)F)C(C(=O)NC1CCCCC1)c1ccncc1 (configuration not stated)	HSF1 inh -52 (no result: LGR2 inh)
COc1ccc(N=C2C(=Nc3ccc(OC)cc3)N(c3ccc(OC)cc3)C(=S)N2C(=O)c2ccc(OC)cc2)cc1	HSF-1 act 65 (no result: LGR2 inh)
COc1cccc(/C=N/Nc2ncnc3scc(-c4ccccc4)c23)c1O	EBV LMP1 NFkB 81, TWEAK Fn14 block 63
Cc1cccc(S(=O)(=O)N[C@@H]2CC[C@H](CCNC(=O)c3cnccn3)O[C@H]2CO)c1	none (no result: EBV LMP1 NFkB, TWEAK Fn14 block, HSF-1 act, TROY signal inh, HSF1 inh)
O=C(Nc1ccc(Br)cc1)c1ccc(F)c(S(=O)(=O)NCc2cccs2)c1	TWEAK Fn14 block 57.6
CC(C)(C)n1ncc2c(=O)n(Cc3cccc(Cn4cnc5c(cnn5C(C)(C)C)c4=O)c3F)cnc21	TWEAK Fn14 block 82 (no result: HSF-1 act, HSF1 inh)
CCC(=O)N1[C@@H]2c3ccc(-c4ccccc4)c(=O)n3C[C@H]1[C@H](CO)[C@H]2C(=O)N(C)C	none (no result: EBV LMP1 NFkB, TWEAK Fn14 block, HSF-1 act, TROY signal inh, HSF1 inh)
Cc1csc(NC(=O)c2cnc3ccccc3n2)n1	LGR2 inh 58.4, TWEAK Fn14 block 52.2
CCc1nc(SCC(=O)NCCc2ccccc2)c2oc3ccccc3c2n1	none
O=[N+]([O-])c1ccc(O)c(N=Cc2sc3ccccc3c2O)c1	TWEAK Fn14 block 76, TROY signal inh 76
O=[N+]([O-])c1ccc(C(=S)N2CCN(Cc3ccccc3)CC2)cc1	none
Cc1cccc(-n2ccnc2SCC(=O)Nc2ccc3c(c2)OCCO3)c1	TROY signal inh 51
C[C@@H]1CN([C@H](C)CO)C(=O)Cc2cc(NC(=O)c3ccncc3)ccc2O[C@@H]1CN(C)S(=O)(=O)c1ccccc1	none (no result: EBV LMP1 NFkB, TWEAK Fn14 block, HSF-1 act, TROY signal inh, HSF1 inh)
COC(=O)c1cc(NC(=O)Nc2cccc(Cl)c2)ccc1Cl	TWEAK Fn14 block 77.9
COc1ccccc1CNC(=O)C[C@@H]1CC[C@@H]2[C@H](COC[C@@H](O)CN2C(=O)Nc2ccc(Cl)cc2)O1	none (no result: EBV LMP1 NFkB, TWEAK Fn14 block, HSF-1 act, TROY signal inh, HSF1 inh)
CCCCCCc1cc2cc(C(=O)Nc3ccccc3)c(=O)oc2cc1O	TWEAK Fn14 block 69, TROY signal inh 50
Cn1c(/C=C/c2ccc([N+](=O)[O-])o2)nc2ccccc2c1=O	EBV LMP1 NFkB 88, HSF-1 act 62 (no result: LGR2 inh)
COC(=O)c1c(C)[nH]c(C)c1-c1ccc(C)cc1	none (no result: LGR2 inh)
CCCc1nnc(NC(=O)c2nc(S(=O)(=O)Cc3cccc(C)c3)ncc2Cl)s1	TWEAK Fn14 block 93, TROY signal inh 57, HSF1 inh -60
C[C@H](CO)N1C[C@H](C)[C@@H](CN(C)C(=O)Nc2cccc3ccccc23)OCCCC[C@H](C)Oc2ccc(NC(=O)Nc3ccc(C(F)(F)F)cc3)cc2C1=O	none (no result: EBV LMP1 NFkB, TWEAK Fn14 block, HSF-1 act, TROY signal inh, HSF1 inh)
CCc1cccc(CC)c1NC(=O)CSc1nc2ccc(N3C(=O)C4C5C=CC(C5)C4C3=O)cc2s1 (configuration not stated)	none (no result: LGR2 inh)
Cc1ccc2nc3cc([N+](=O)[O-])cc([N+](=O)[O-])c3cc2c1	LGR2 inh inconclusive, TWEAK Fn14 block 87, TROY signal inh 52 (no result: HSF-1 act, HSF1 inh)
COc1ccc(Nc2ncnc3scc(-c4ccc(OC)cc4)c23)cc1	none
Cc1nc2ccc(NC(=O)c3cccs3)cc2c(=O)n1Cc1ccc(Cl)cc1	TWEAK Fn14 block 83, TROY signal inh 70 (no result: LGR2 inh)
COCCN1CCN(C(=O)c2cc(COc3ccc(F)c(F)c3)on2)CC1	TWEAK Fn14 block 77
O=C(Nc1cccs1)Nc1c(F)c(F)cc(F)c1F	HSF-1 act 59
COc1ccccc1Oc1ccc2c(c1)C(=O)N(c1ccc(Br)c3cccnc13)C2=O	HSF1 inh -75 (no result: LGR2 inh)
C[C@@H]1CN([C@H](C)CO)C(=O)c2cccc(NS(=O)(=O)c3cn(C)cn3)c2O[C@@H]1CN(C)Cc1ccc(C(=O)Nc2ccccc2N)cc1	none (no result: EBV LMP1 NFkB, TWEAK Fn14 block, HSF-1 act, TROY signal inh, HSF1 inh)
CCCCCCCCn1ccc(=N)cc1	none
O=C(Nc1ccc(Cl)cc1)Nc1ccc(N2CCCC2)c(S(=O)(=O)Nc2ccccc2Cl)c1	TWEAK Fn14 block 74.8
CCCNC(=O)C[C@H]1CC[C@@H]2[C@@H](COc3ccc(NC(=O)c4ccc(C(F)(F)F)cc4)cc3C(=O)N2C)O1	none (no result: EBV LMP1 NFkB, TWEAK Fn14 block, HSF-1 act, TROY signal inh, HSF1 inh)
CCN(C[C@H]1N[C@@](Cc2ccccc2)(C(=O)OC)[C@H]2C(=O)N(Cc3ccccc3)C(=O)[C@@H]12)C(=O)Nc1ccc(C(F)(F)F)cc1	TWEAK Fn14 block 83.9, TROY signal inh 50.2 (no result: HSF-1 act, HSF1 inh)
Cn1cnc(S(=O)(=O)N[C@H]2CC[C@H](CC(=O)Nc3ccc(-c4ccccc4)cc3)O[C@H]2CO)c1	none (no result: EBV LMP1 NFkB, TWEAK Fn14 block, HSF-1 act, TROY signal inh, HSF1 inh)
CC(C)NC(=O)Nc1ccc2c(c1)CC(=O)N([C@@H](C)CO)C[C@@H](C)[C@@H](CN(C)S(=O)(=O)c1cccs1)O2	none (no result: EBV LMP1 NFkB, TWEAK Fn14 block, HSF-1 act, TROY signal inh, HSF1 inh)
Cc1ccnc(NC(=O)c2cccc(S(=O)(=O)N3CCN(c4ccccc4)CC3)c2)c1	LGR2 inh inconclusive, TWEAK Fn14 block 72
O=C(c1cccc(F)c1)N1CC2(C1)[C@H](c1ccccc1)[C@H](CO)N2C(=O)C1CCOCC1	none (no result: EBV LMP1 NFkB, TWEAK Fn14 block, HSF-1 act, TROY signal inh, HSF1 inh)
COc1cc(NC(=O)COc2ccc(-n3ccnc3)cc2)cc(OC)c1	none
O=C(OCc1nc2scc(-c3ccccc3)c2c(=O)[nH]1)c1cc([N+](=O)[O-])ccc1Cl	TWEAK Fn14 block 63
CSc1nc2nccc(-c3ccc(Cl)cc3)n2n1	none
N/C(=N\OC(=O)c1ccc(Br)o1)c1ccccn1	LGR2 inh 74, TWEAK Fn14 block 60, TROY signal inh 51
CC(Sc1nnc2ccccn12)C(N)=O (configuration not stated)	HSF-1 act 76
C=CCn1c(=O)c2c3c(sc2n2c(Nc4ccccc4)nnc12)CCCC3	HSF-1 act 67.5 (no result: LGR2 inh)
O=[N+]([O-])c1ccc(Sc2cccc3cccnc23)c2cccnc12	HSF-1 act 110
COc1cccc(/C=N/Nc2nccnc2Cl)c1O	LGR2 inh 76, EBV LMP1 NFkB 72, TWEAK Fn14 block 65
C[C@@H]1CN([C@H](C)CO)C(=O)Cc2cc(NC(=O)Nc3ccc(C(F)(F)F)cc3)ccc2O[C@H]1CN(C)C(=O)Nc1ccc(F)cc1	none (no result: EBV LMP1 NFkB, TWEAK Fn14 block, HSF-1 act, TROY signal inh, HSF1 inh)
O=C1C(C=Nc2ccccc2O)=C(O)c2ccccc21	LGR2 inh 64.8
CCCCCCCCSc1nnc(/N=C/N(C)C)s1	none
C[C@@H]1CN([C@@H](C)CO)C(=O)c2cc(NC(=O)c3ccncc3)ccc2O[C@@H]1CN(C)Cc1ccc(-c2ccccc2)cc1	none (no result: EBV LMP1 NFkB, TWEAK Fn14 block, HSF-1 act, TROY signal inh, HSF1 inh)
CCN(CC)CCCn1c(=S)[nH]c2ncccc2c1=O	HSF-1 act 62 (no result: LGR2 inh)
Clc1ccc(Nc2nnc(-c3ccc4c(c3)OCO4)o2)cc1	none (no result: EBV LMP1 NFkB, TWEAK Fn14 block, HSF-1 act, TROY signal inh, HSF1 inh)
COCC(=O)Nc1ccc2c(c1)[C@@H]1C[C@@H](CC(=O)N3CCc4ccccc4C3)O[C@@H](CO)[C@@H]1O2	none (no result: EBV LMP1 NFkB, TWEAK Fn14 block, HSF-1 act, TROY signal inh, HSF1 inh)
O=S(=O)(c1ccc(Cl)c(Cl)c1)c1snnc1-c1ccccc1	TWEAK Fn14 block 78, HSF-1 act 431, TROY signal inh 52 (no result: LGR2 inh)

Screens from PubChem.
